Assay outcomes as filed in PubChem BioAssay.
Most compounds without a hit are left out; they make up all but 4.6% or so of the library.
PfHsp90 yeast 2: inhibits growth of yeast expressing Plasmodium falciparum Hsp90; S. cerevisiae expressing PfHsp90, BacTiter-Glo ATP, 48 h; yeast lacking PDR1 and PDR3 efflux regulators; inhibition, % at 9.4 µM; actives 0.32% (n = 310,000);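 active means every replicate shows inhibition above about 80%, whatever the replicate mean, limit read from the data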
SKKanGAS inh: blocks kanamycin growth of S. pyogenes SKKanGAS strain. BacTiter-Glo, 6 h. inhibition, % at 7.5 µM. actives 1.3% (n = 300,000);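 active means mean replicate score, as percent of positive control median, at least 50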;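 further: strain carries kanamycin resistance gene driven by streptokinase promoter and grows in 40 µg/ml kanamycin; loss of luminescence reflects streptokinase promoter inhibition or plain growth inhibition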
TIM10 inh: inhibits growth of TIM10 yeast strain; actives 1.4% (n = 330,000); inhibition, % at 10 µM; S. cerevisiae TIM10 strain growth, BacTiter-Glo luminescence, 24 h; AID 463195;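 active means inhibition of 40% or more at the single tested concentration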;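 further: wild-type TIM10 isogenic control strain grown at permissive 25 °C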
V-ATPase pH: alters yeast V-ATPase proton transport. actives 0.37% (n = 350,000). S. cerevisiae, pHLuorin cytosolic pH fluorescence. response, % at 10 µM. AID 504577; in the data active means response mostly above about 7.3%, no sharp cut-off; inactive means mostly below about 5.4%; further: actives read high
tim23-1 inh: growth inhibitors of tim23-1 mutant yeast | inhibition, % at 20 µM | S. cerevisiae tim23-1 growth, BacTiter-Glo luminescence, 24 h | actives 1.3% (n = 330,000);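 active means growth inhibition of the mutant yeast at or above 50%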;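 further: temperature-sensitive mutant grown at 25 °C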
tim10-1 inh: growth inhibitors of tim10-1 mutant yeast | S. cerevisiae tim10-1 ts strain growth, BacTiter-Glo, 24 h | inhibition, % at 20 µM | actives 2.2% (n = 330,000);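 active means inhibition of at least 40%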;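 further: mutant grown at 25 °C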
tim10-1 confirm: confirmation of tim10-1 mutant yeast growth inhibitors. S. cerevisiae tim10-1 ts strain growth, BacTiter-Glo, 24 h. shares compounds with tim10-1 inh. inhibition, % at 20 µM. actives 56% (n = 7,400);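 active means inhibition of yeast growth at or above a set limit in either of two repeat tests at 20 µM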;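 further: tim10-1 mutant grown at permissive 25 °C to find synthetic lethal compounds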
Hits are given with their value.

COc1ccc(C(=O)CNc2ccccc2CO)cc1 was read as PfHsp90 yeast 2 inactive, SKKanGAS inh inactive, TIM10 inh inactive, V-ATPase pH inactive, tim23-1 inh inactive and tim10-1 inh inactive.
For COc1ccccc1-c1nn2c(C3COc4ccccc4O3)nnc2s1 (stereo not drawn) the results were SKKanGAS inh inactive, TIM10 inh inactive, V-ATPase pH inactive, tim23-1 inh inactive, tim10-1 inh 46 and tim10-1 confirm 48.
Cc1ccc(S(=O)(=O)N2CCC3(CC2)OCCN3S(=O)(=O)c2c(C)cc(C)cc2C)cc1 was read as PfHsp90 yeast 2 inactive, SKKanGAS inh inactive, TIM10 inh inactive, V-ATPase pH inactive, tim23-1 inh inactive and tim10-1 inh inactive.
Screening Cc1cccc(-c2cc3nc4c(c(N5CCCC(O)C5)n3n2)CCC4)c1 (stereo not drawn) returned SKKanGAS inh inactive, TIM10 inh inactive, V-ATPase pH inactive, tim23-1 inh inactive, tim10-1 inh 47 and tim10-1 confirm inactive.
CC(OC(=O)c1cccs1)C(=O)NC1CCCCC1C (stereo not drawn) was read as PfHsp90 yeast 2 inactive, TIM10 inh inactive, V-ATPase pH inactive, tim23-1 inh inactive and tim10-1 inh inactive.
CC(Nc1cc(C)cc(C)c1)=[N+](C)CCNS(=O)(=O)c1ccc(Cl)cc1 was read as PfHsp90 yeast 2 inactive, SKKanGAS inh inactive, TIM10 inh inactive, V-ATPase pH inactive, tim23-1 inh inactive and tim10-1 inh inactive.
For CC(C)C1NC2(C(=O)c3ccccc3C2=O)C2C(=O)N(c3ccc(F)cc3)C(=O)C12 (stereo not drawn) the results were PfHsp90 yeast 2 inactive, SKKanGAS inh inactive, TIM10 inh inactive, V-ATPase pH inactive, tim23-1 inh inactive, tim10-1 inh 40.2 and tim10-1 confirm 30.3.
CCOc1cc(/C=N/O)cc(Br)c1OCc1ccc(Cl)cc1 was read as PfHsp90 yeast 2 inactive, SKKanGAS inh inactive, TIM10 inh inactive, V-ATPase pH inactive, tim23-1 inh inactive, tim10-1 inh 53.5 and tim10-1 confirm inactive.
`COC(=O)c1ccsc1NC(=O)CCS(=O)(=O)c1ccc(Cl)cc1` gave PfHsp90 yeast 2 inactive, SKKanGAS inh inactive, TIM10 inh inactive, V-ATPase pH inactive, tim23-1 inh inactive, tim10-1 inh 56.2 and tim10-1 confirm 59.1.
For O=C(O)C(c1ccccc1)C1(O)CC2CCC1C2 (stereo not drawn) the results were PfHsp90 yeast 2 inactive and V-ATPase pH inactive.
For O=C(CCN1CCc2ccccc2C(c2ccccc2)C1)c1ccc2c(c1)OCCO2 (stereo not drawn) the results were PfHsp90 yeast 2 138, SKKanGAS inh inactive, TIM10 inh inactive, V-ATPase pH inactive, tim23-1 inh inactive, tim10-1 inh 56 and tim10-1 confirm 56.
Screening Cc1cc(C)nc(NN=C(c2ccccc2)c2ccccc2)n1 returned PfHsp90 yeast 2 inactive, SKKanGAS inh inactive, TIM10 inh inactive, V-ATPase pH inactive, tim23-1 inh inactive, tim10-1 inh 47 and tim10-1 confirm inactive.
COc1ccc(-n2c(=O)c3ccccc3n(Cc3cccc(C)c3)c2=O)cc1OC was read as PfHsp90 yeast 2 inactive, SKKanGAS inh inactive, TIM10 inh inactive, V-ATPase pH inactive, tim23-1 inh inactive and tim10-1 inh inactive.
Screening COCCNC(=S)N1CCN(Cc2cccc(OC)c2)CC1 returned PfHsp90 yeast 2 inactive, SKKanGAS inh inactive, TIM10 inh inactive, V-ATPase pH inactive, tim23-1 inh inactive and tim10-1 inh inactive.
Screening CCOc1cc(/C=N/NC(=O)c2cccnc2)ccc1OCC(=O)N1CCOCC1 returned PfHsp90 yeast 2 inactive, SKKanGAS inh inactive, TIM10 inh inactive, V-ATPase pH inactive, tim23-1 inh inactive and tim10-1 inh inactive.
`O=C(O)c1ccccc1C(=O)N1N=C2/C(=C/c3cccc([N+](=O)[O-])c3)CCCC2C1c1cccc([N+](=O)[O-])c1` (stereo not drawn) gave PfHsp90 yeast 2 inactive, SKKanGAS inh inactive, TIM10 inh inactive, V-ATPase pH inactive, tim23-1 inh inactive, tim10-1 inh 44 and tim10-1 confirm inactive.
Screening COc1ccc(-c2nc(-c3cccs3)c(-c3cccs3)[nH]2)cc1OC returned PfHsp90 yeast 2 inactive, SKKanGAS inh 68, TIM10 inh inactive, V-ATPase pH inactive, tim23-1 inh inactive, tim10-1 inh 50 and tim10-1 confirm 36.
`Cc1cc(C)n(Cc2cccc(C(=O)N/N=C/c3cccnc3)c2)n1` gave PfHsp90 yeast 2 inactive, SKKanGAS inh inactive, TIM10 inh inactive, V-ATPase pH inactive, tim23-1 inh inactive and tim10-1 inh inactive.
O=C(CN1C(=O)/C(=C\c2cccc(Br)c2)Oc2ccccc21)NCCCN1CCOCC1 was read as PfHsp90 yeast 2 inactive, SKKanGAS inh inactive, TIM10 inh inactive, V-ATPase pH inactive, tim23-1 inh inactive, tim10-1 inh 43.7 and tim10-1 confirm inactive.
`CC1CCN(S(=O)(=O)c2ccc(C(=O)Nc3nnc(C4CC4)o3)cc2)CC1` gave SKKanGAS inh inactive, TIM10 inh inactive, V-ATPase pH inactive, tim23-1 inh inactive, tim10-1 inh 41 and tim10-1 confirm inactive.
Screening CC(C)(C)c1ccc(OCCNCc2ccccc2)cc1 returned PfHsp90 yeast 2 inactive, SKKanGAS inh inactive, TIM10 inh inactive, V-ATPase pH inactive, tim23-1 inh inactive and tim10-1 inh inactive.
Cc1ccc(C)c(-n2c(-c3csc(C)c3C)n[nH]c2=S)c1 was read as PfHsp90 yeast 2 inactive, SKKanGAS inh inactive, TIM10 inh inactive, V-ATPase pH inactive, tim23-1 inh inactive and tim10-1 inh inactive.
`Cc1ccc(C(=O)Oc2ccc(Cl)c3cccnc23)cc1[N+](=O)[O-]` gave PfHsp90 yeast 2 inactive, SKKanGAS inh 51.3, TIM10 inh inactive, V-ATPase pH inactive, tim23-1 inh inactive, tim10-1 inh 40.6 and tim10-1 confirm inactive.
O=C1c2cccc3cccc(c23)C(=O)N1c1ccccn1 was read as PfHsp90 yeast 2 inactive, TIM10 inh inactive, V-ATPase pH inactive, tim23-1 inh inactive and tim10-1 inh inactive.
Screening Cc1ccc(C2=NOC(=O)/C2=C\c2ccccc2)cc1 returned PfHsp90 yeast 2 inactive, SKKanGAS inh inactive, TIM10 inh inactive, V-ATPase pH inactive, tim23-1 inh inactive and tim10-1 inh inactive.
Screening O=C(Nc1ccccc1)ON=C1CCCC1 returned PfHsp90 yeast 2 inactive, SKKanGAS inh inactive, TIM10 inh inactive, V-ATPase pH inactive, tim23-1 inh inactive and tim10-1 inh inactive.
Screening CC(=O)NN1C(=O)/C(=C/c2ccc(C(C)C)cc2)SC1=S returned PfHsp90 yeast 2 inactive, SKKanGAS inh inactive, TIM10 inh inactive, V-ATPase pH inactive, tim23-1 inh inactive, tim10-1 inh 42 and tim10-1 confirm 39.
For Nc1cc2c(cc1C(=O)c1ccc(Cl)cc1)OCCO2 the results were PfHsp90 yeast 2 inactive, SKKanGAS inh inactive, TIM10 inh inactive, V-ATPase pH inactive, tim23-1 inh inactive, tim10-1 inh 41 and tim10-1 confirm 33.
`CCSc1nnc2ccc(-c3ccc(C)cc3)nn12` gave PfHsp90 yeast 2 inactive, SKKanGAS inh inactive, TIM10 inh inactive, V-ATPase pH inactive, tim23-1 inh inactive, tim10-1 inh 45 and tim10-1 confirm inactive.
